The values below come from PubChem BioAssay AID2544 (Sanford-Burnham Center for Chemical Genomics, 2010).

The whole screen tested about 330,000 compounds, of which about 390 (0.12%) were called active. The entries come from a sample that favours actives as a whole. A number with no mark means an inactive call.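 How the source made its calls: active means inhibition reaching a set limit with compound at 10 µM in the primary screen (cut at about 35% in these data); inactive means the rest.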

Chain of Intestinal-type alkaline phosphatase (Homo sapiens) (P09923 whole entry, looked up): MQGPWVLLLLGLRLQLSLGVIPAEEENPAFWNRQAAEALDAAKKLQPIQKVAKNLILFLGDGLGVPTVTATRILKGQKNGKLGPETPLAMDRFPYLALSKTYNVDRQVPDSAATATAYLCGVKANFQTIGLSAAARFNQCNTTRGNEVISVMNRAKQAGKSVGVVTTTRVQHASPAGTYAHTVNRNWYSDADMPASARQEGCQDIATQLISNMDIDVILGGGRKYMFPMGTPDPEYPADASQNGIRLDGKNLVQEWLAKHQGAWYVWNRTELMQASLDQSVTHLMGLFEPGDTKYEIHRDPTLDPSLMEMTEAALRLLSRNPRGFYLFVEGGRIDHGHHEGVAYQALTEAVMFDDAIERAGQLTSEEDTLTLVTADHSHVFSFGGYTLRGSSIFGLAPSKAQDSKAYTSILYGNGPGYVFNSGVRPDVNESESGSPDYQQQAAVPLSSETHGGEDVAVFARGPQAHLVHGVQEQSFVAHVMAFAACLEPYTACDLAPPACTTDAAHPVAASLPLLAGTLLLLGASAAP

The experiment addresses Intestinal-type alkaline phosphatase (Homo sapiens) (UniProt P09923). The experiment can be described thus: blockers of intestinal alkaline phosphatase activity – biochemical, luminescence, uHTS, primary screen (AID 2544).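 Further: plate controls were DMSO wells with enzyme for no effect and no-enzyme buffer wells for full effect.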 Conditions: purified IAP, CDP-Star luminescence, 30 min; at 10 µM; hits give high values.
Turning to `CCc1ccccc1NC(=S)N(CCN1CCCCCC1)Cc1ccco1`, the inhibition (as a rule, the relative decrease from the control value, in per cent) is -3.8%. The figure for `COc1ccc(C(C(=O)NC(C)(C)C)N(C(=O)Cn2nnc3ccccc32)c2ccc(C(C)=O)cc2)cc1O` (centres undefined) is -15.8%; for `O=c1[nH]c(/C=C\c2cccc(C(F)(F)F)c2)nc(O)c1[N+](=O)[O-]` it is -10.6%; for `O=C(NC1=NCCS1)[C@H](Cc1ccccc1)N1C(=O)c2ccccc2C1=O` it is 4.4%. As to `CCCC1C(c2ccccc2)C(C#N)(C#N)C2(C#N)CC1(N)NC2=O` (centres undefined), the inhibition was -3.9%. Turning to `CCN(C(=O)COC(=O)c1cc(S(=O)(=O)N2CCc3ccccc32)ccc1OC)C1CCS(=O)(=O)C1` (centres undefined), the inhibition is 8.6%. As for `Cn1c(=O)c2c(nc(N/N=C/c3cccs3)n2Cc2ccc(Br)cc2)n(C)c1=O`, the inhibition was -142%. In the case of `COc1ccc(/C=C2\N=C3CCCN3C2=O)cc1`, the inhibition is 7.3%. Take `NC(N)=Nc1nc2ccc(Br)cc2c(=O)[nH]1`: the inhibition was -7.7%. Take `Cc1cc(-c2nnc(SCC(=O)Nc3ccc(F)cc3)n2N)n[nH]1`: the inhibition was -8.7%. As for `O=C(NCc1ccco1)c1ccc(Cn2c(=O)c3sccc3n(Cc3ccc(F)cc3)c2=O)cc1`, the inhibition was 1.3%. The figure for `CCOC(=O)c1ccc(NC(=S)Nc2cc(C)cc(C)n2)cc1` is -2%; for `COc1nnc(-c2ccc(C)c(S(=O)(=O)N(C)C)c2)c2ccccc12` it is 1.6%.

With `Cc1ccc(C(=O)NNC2=Nc3cc([N+](=O)[O-])ccc3OC2)cc1`, the inhibition was -72.1%. Regarding `CN(C(=O)COc1nnc(-c2cccs2)c(-c2cccs2)n1)c1ccccc1`, the inhibition is -23.1%.

Take `NS(=O)(=O)c1cccc(NC(=O)COC(=O)/C=C/c2ccco2)c1`: the inhibition is 5.2%. Take `N#Cc1c(-c2ccc(F)cc2)cc(C2CC2)nc1SCC(=O)c1cccs1`: the inhibition is 10.2%.

Take `COc1ccc2c(c1OC)C(=O)N(c1ncn[nH]1)C2`: the inhibition was 39.6% (active). As to `CC1(C)NC(=O)N(CCCCSc2ccc(Cl)cc2)C1=O`, the inhibition is -0.2%. The figure for `CCOC(=O)COc1cc(OCC(=O)OCC)c2c(=O)cc(-c3ccccc3)oc2c1` is -22.1%; for `CCS(=O)(=O)N1CCC(N2CCN(c3ccccc3)CC2)CC1` it is 15%; for `O=C(C[n+]1cc(Br)cc2ccccc21)c1ccc(F)cc1` it is -5.7%. The figure for `CC(C(=O)N1CCc2ccccc21)N(C)CC(=O)Nc1ccc(F)cc1` (centres undefined) is 22.6%. Take `CN(C(=O)CSc1cccc[n+]1[O-])C1CCCCC1`: the inhibition is 2.3%. The figure for `CSc1ccc(S(=O)(=O)Nc2cccc(F)c2)cc1` is 7%; for `CS(=O)(=O)Nc1ccccc1C(=O)OCC(=O)NC1CC1` it is -0.7%; for `Cc1csc(NC(=O)CSc2nc(=O)n(CCCN(C)C)c3c2CCC3)n1` it is 6.4%.

On to `Cn1c(=O)c2sccc2n(Cc2ccc(Br)cc2)c1=O`, for which the inhibition was 38.1% (active). As to `CC(C)(C)C(=O)N(Cc1ccccc1)c1ccccn1`, the inhibition is -10.9%. In the case of `O=C(Nc1cc(S(=O)(=O)N2CCOCC2)ccc1OCC(F)(F)F)c1ccc(N2CCCC2=O)cc1` it was 2.5%. On to `CC1O[C@@H](OC2C(O)C(C)O[C@H](OC(=O)[C@]34CCC(C)(C)C[C@H]3C3=CCC5[C@@]6(C)CC(O)C(O[C@@H]7OC(CO)C(O)[C@@H](O)[C@@H]7O)[C@@](C)(C(=O)O)C6CC[C@@]5(C)[C@]3(CO)CC4)C2O[C@H]2OC(C)[C@@H](O[C@@H]3OCC(O[C@@H]4OC(CO)C(O)[C@H](O)C4O)[C@@H](O)[C@@H]3O)[C@H](O)C2O)C(O)C(O)C1O` (some centres undefined), for which the inhibition is -8.3%. In the case of `O=C(NCCCc1ccccc1)C1CCC(CNc2c(N3CCCCC3)c(=O)c2=O)CC1` (centres undefined), the inhibition is -6.9%. For `O=C(COC(=O)Cc1c[nH]c2ccccc12)NCCc1ccccc1`, the inhibition is 14.4%. As for `COc1cccc(CN(C)CC2CCCN(CCc3ccc(Cl)cc3)C2)c1OC` (centres undefined), the inhibition was -36.9%.

For `CCC(C)N(C(=O)COC(=O)C1C(C(=O)OC)=C(C)NC(C)=C1C(=O)OC)C1CCS(=O)(=O)C1` (centres undefined), the inhibition is -1.2%.

For the molecule `COc1cc([N+](=O)[O-])ccc1NC(=S)N1CCN(c2ccccn2)CC1`, the inhibition was 6.4%. In the case of `CN=C1SC(CC(=O)Nc2ccc(C(=O)O)cc2)C(=O)N1C` (centres undefined) it was 15.6%. Turning to `COc1ccccc1C(=O)N(C1=NC(C)CS1)c1ccc(Cl)cc1` (centres undefined), the inhibition is -3%.

For `Cc1noc(C)c1COc1ccccc1C(=O)N(C)CC(=O)Nc1cccc(F)c1`, the inhibition is -9.4%. The figure for `CCc1ccc(NC(=O)NC(C)c2ccc3c(c2)OCO3)cc1` (centres undefined) is -18.5%; for `CCN(CC(=O)Nc1ccc2c(c1)OCCO2)Cc1cc(=O)oc2cc(C)c(C)cc12` it is 5%; for `CCc1cc2c(=O)c(-c3ccon3)c(N)oc2cc1OC` it is 6.6%. For `COC(=O)NNC(=O)C1CCC(C)CC1` (centres undefined), the inhibition is -0.3%. `CC(=O)c1cccc(NC(=O)C2CCCN2S(=O)(=O)c2cccc3nsnc23)c1` (centres undefined): the inhibition was 18.3%. Take `Cc1ccc(C(C)(C)C)c(OCCCCN2CCCC2)c1`: the inhibition is 10.8%. For `CCN(CC(=O)NCc1ccc(Cl)cc1)C(=O)c1c(C)noc1C`, the inhibition was -14.3%.

With `COc1cccc(CNS(=O)(=O)c2csc(C(N)=O)c2)c1`, the inhibition was 13.3%.

Consider `Cc1cccc(-n2c(O)c(C=Nc3ccccc3N)c(=O)[nH]c2=O)c1`, for which the inhibition was 14.1%. For `Cc1cc([N+](=O)[O-])nn1CCCC(=O)Nc1cccnc1Cl`, the inhibition was 6.1%.
